Source: PubChem
In the library only some 7.3% were active in any assay of this set; here they are far more common.
Rab9 promoter act: activators of Rab9 promoter; Huh7 Rab9 promoter-luciferase reporter, luminescence, 24 h; Potency, µM (series often up to 9.22 µM), without a hit: at the highest dose activation, negative = inhibition, actives largely listed as activators; 2.8% of 320,000 active; note: % of control where 0% means no effect; nearly all actives have a fitted effect of over 60% in size
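Luminescence read-out: Huh7 cells stably expressing Rab9-luciferase, treated 24 h with compound at 37 °C, then lysed with luciferase reagent for 10 min at ambient before reading.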
NPC1 prom act: activators of NPC1 promoter | Huh7 NPC1 promoter luciferase reporter, 24 h | Potency, µM (highest dose often 9.22 µM), for inactives: top-dose activation, usual class: activators | 2.4% of 320,000 active; note: % of control where 0% means no effect; nearly all actives have a fitted effect of over 60% in size
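Compounds in DMSO were transferred onto Huh7 NPC1-luciferase reporter cells pre-incubated 2 h; after 24 h at 37 °C, Amplite reagent was dispensed and luminescence recorded 10 min later.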
uPA surface inh: inhibitors of cell surface uPA generation; cell surface uPA generation assay, qHTS; Potency, µM (top dose mostly 38.3 µM), inactives show at the top dose activity change, negative = inhibition, most hits filed as inhibitors; 0.31% of 330,000 active; AID 540303; active = well fitted inhibition curve with a large enough effect; inconclusive = small, poorly fitted or top-dose-only effect; inactive = no such curve, though single readings can be large or run the other way; tested in mouse RAW 264.7 cells; note: % is set by controls: 0 for no effect and ±100 for the full control effect; nearly all actives have a fitted effect of over 55% in size
ELG1 genotoxic: induces genotoxicity in HEK293T cells with luciferase-tagged ELG1 | HEK293T ELG1-luciferase reporter, luminescence, 16 h | 1.3% of 330,000 active | AID 504466 | Potency, µM (series often up to 46 µM), inactives show at the highest dose activity change, positive = activation, actives largely listed as activators; note: % of control where 0% means no effect; nearly all actives have a fitted effect of over 60% in size
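Screening used a luciferase reporter fused to human ELG1 in HEK293T cells. Luminescence was read on a CCD plate imager after 16 hr exposure and 30 min ONE-Glo incubation.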
FLuc counter: inhibits or activates purified firefly luciferase, miR-21 counter-screen | purified FLuc, Km substrates, luminescence inhibition | Potency, µM (titrated, usually from 57.5 µM), for the others: top-dose activity change, negative = inhibition, actives largely listed as inhibitors | 6.9% of 360,000 active;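 note: plate controls were vehicle for no effect and reference inhibitor for full effect; nearly all actives have a fitted effect of over 55% in size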
Target sequence (P08659 whole entry, looked up): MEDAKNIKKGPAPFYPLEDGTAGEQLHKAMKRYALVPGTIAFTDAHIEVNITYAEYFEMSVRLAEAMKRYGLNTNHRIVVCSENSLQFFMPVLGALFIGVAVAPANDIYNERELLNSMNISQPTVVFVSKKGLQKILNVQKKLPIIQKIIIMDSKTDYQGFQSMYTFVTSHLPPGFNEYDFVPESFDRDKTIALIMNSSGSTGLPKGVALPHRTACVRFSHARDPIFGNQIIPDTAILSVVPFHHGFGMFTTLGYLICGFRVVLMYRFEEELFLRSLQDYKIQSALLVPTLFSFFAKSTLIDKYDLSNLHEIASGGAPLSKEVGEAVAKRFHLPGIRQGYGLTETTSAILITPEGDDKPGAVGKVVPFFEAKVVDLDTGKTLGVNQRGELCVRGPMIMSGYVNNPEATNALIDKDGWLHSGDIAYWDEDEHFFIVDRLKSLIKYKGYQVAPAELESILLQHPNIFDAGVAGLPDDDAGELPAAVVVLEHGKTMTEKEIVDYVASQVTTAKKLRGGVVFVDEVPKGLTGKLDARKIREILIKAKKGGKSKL
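Purified P. pyralis luciferase (10nM final) with 10uM D-luciferin and 10uM ATP (Km levels) in 50mM Tris acetate pH 7.5, 10mM Mg acetate, 0.01% Tween-20, 0.05% BSA; qHTS 6-point titration, ~60 µM downward; luminescence read.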
SMN2 splice up: increases expression of the SMN2 splice variant; Potency, µM (highest dose often 46.1 µM), for inactives: at the top dose activity change, positive = activation, actives largely listed as activators; 2.8% of 210,000 active; AID 1458; HEK293 SMN2-luciferase splicing reporter, luminescence, 30-36 h; note: % of control where 0% means no effect; nearly all actives have a fitted effect of over 55% in size
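qHTS luciferase splicing reporter: luminescence rises when SMN2 exon 7 is included in transfected HEK293 cells. Compound exposure lasted 30-36 h at 37C, with 4.5 mM final sodium butyrate as control, followed by a ONE-Glo read.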
An asterisk follows results filed as active; u = inconclusive; x = no result given; [ ] = another dose, or the depositor's remark. Unless noted, calls come from the whole dose curve; as a rule, active = well fitted curve in the direction sought with a large enough effect; inconclusive = small, poorly fitted or top-dose-only effect, or another doubt; inactive = no such curve, though single readings can be large; an effect the other way counts as inactive or inconclusive. Potency is the fitted concentration of half-maximal effect.

SMILES	Rab9 promoter act	NPC1 prom act	uPA surface inh	ELG1 genotoxic	FLuc counter	SMN2 splice up
COc1ccc(C(=O)N=c2sc3ccccc3n2C)cc1	2.51µM*	3.16µM*	-5.4%	u	1.69µM*	2.51µM*
CC(=O)Nc1cccc(/C(C)=N/NC(=O)c2ccc3c(c2)OCO3)c1	u	28.1%	-10.2%	u	6.01µM*	11.2µM*
Cc1ccc(NC(=O)CSc2n[nH]c(=O)n2C2CC2)cc1S(=O)(=O)N1CCOCC1	-0.2%	-1.7%	-5.3%	0.2%	8.5%	u
Cc1cc(Br)cc(C)c1NC(=O)c1sc2ncn(Cc3cccc(F)c3)c(=O)c2c1C	x	x	x	x	0.4%	x
Oc1cccc(N2Cc3ccccc3C2)c1	-0.8%[1.84 µM]	-0.5%	-6.7%	10.7%	u	x
N#Cc1ccccc1NC(=O)C(=O)NCCc1csc2nc(-c3cccc(F)c3)nn12	x	x	x	x	-6.2%	x
O=c1nccc(N/N=C/c2ccccc2O)[nH]1	-4.5%	-18.2%	0.1%	5.6%	u	x
Cc1cc(C)n(C(=O)c2ccc([N+](=O)[O-])cc2Cl)n1	-0.6%	-4.4%	-0.5%	0.1%	8.2%	x
O=C1CSC2(C(=O)N(Cc3c(F)cccc3Cl)c3ccccc32)N1c1ccc(F)c(F)c1 (stereo not drawn)	x	x	x	x	-1.0%	x
COc1cccc(/C=N\NC(=O)c2ccc(Cn3cc(Br)c([N+](=O)[O-])n3)o2)c1O	-50.9%	-33.3%	-14.2%	11.7%	10.7µM*	x
Cc1ccc(C)c(N2CCN(S(=O)(=O)c3cc(C(=O)Nc4ccccc4C(F)(F)F)ccc3F)CC2)c1	x	x	x	x	1.6%	x
CC(C)CCNC(=O)CN(C(=O)CCC(=O)Nc1nccs1)c1ccc2c(c1)OCCO2	2.5%	1.4%	3.3%	20.6µM*	u	x
CC(=O)Nc1ccc(-c2cc(N)n(-c3ccccc3)n2)cc1	3.16µM*	2.24µM*	-0.1%	u	9.53µM*	x
CSc1nc2ccc(NC(=O)c3ccc(F)c(F)c3)cc2s1	u	u	-0.2%	u	u	15.8µM*
COc1cccc(/C=C/C(=O)Nc2ccc(C(=O)Nc3cccc(S(N)(=O)=O)c3)cc2)c1OC	7.7%	1.5%	-6.8%	-2.1%	u	x
O=C(NCCc1ccc(Cl)cc1)c1cccn1-c1nnc(N2CCCCC2)s1	x	x	x	x	-16.3%	x
Cc1cc(C)c(C(=O)COC(=O)c2cccnc2Cl)c(C)c1	-0.3%	-2.2%	3.3%	-0.8%	16.9µM*	-0.3%
Cc1c(Cl)cccc1NC(=O)CN1CCN(CCN=CC2=C(O)CC(c3ccccc3)CC2=O)CC1 (stereo not drawn)	-0.1%	1.1%	-5.6%	15.1%	-17.9%	-46.0%
C/C(=N\NC(=O)c1ccccc1O)c1c(O)cc(C)oc1=O	u	29.1%	-3.0%	19.4%	15.1µM*	u
O=C(CCN1C(=O)/C(=C/c2ccco2)SC1=S)Nc1ccc(O)cc1C(=O)O	-2.0%	-1.5%	1.9%	0.0%	u	x
COC(=O)c1ccc(Cl)cc1NC(=O)Nc1nnc(N(C)Cc2ccccc2)s1	x	x	x	x	-16.2%	x
c1cc(-c2cccs2)nc(-c2cccs2)c1	4.3%	7.7%	6.1%	10.5%	15.1µM*	20.4%
CCN1C(=O)/C(=C2\SC(N3CCOCC3)=NC2=O)c2ccccc21	25.6%	18.5%	10.2%	2.7%	10.7µM*	x
CC1(C)CC(NC(=O)c2c(N)no[n+]2[O-])CC(C)(C)N1	2.6%	-0.2%	2.7%	-2.4%	-0.2%	-20.8%
COC(=O)/C=c1/sc2n(c1=O)CCN=2	0.6%	0.3%	9.0%	-0.3%	2.0%	-8.4%
SMILES	Rab9 promoter act	NPC1 prom act	uPA surface inh	ELG1 genotoxic	FLuc counter	SMN2 splice up
Cc1ccc(C(=O)/C=C/c2ccc3c(c2)OCCO3)c(O)c1	3.55µM*	u	1.5%	u	1.07µM*	x
Cc1ccc(NC(=O)c2ccc(COc3ccc4c(c3)CCC4)cc2)c(C)c1	2.6%	0.7%	2.0%	11.6%	4.1%	14.2%
O=C(Nc1nnc(Cc2ccccc2)s1)c1cccs1	1.78µM*	u	2.5%	u	u	12.1%
COc1cccc(/C=C/C(=O)Nc2ccc3c(c2)OCCO3)c1OC	0.398µM*	0.398µM*	-8.8%	1.3µM*	0.757µM*	2.82µM*
CCC(C(=O)Nc1cccc(C#N)c1)n1nc(-c2ccccc2)ccc1=O (stereo not drawn)	x	x	x	x	-10.0%	-1.2%
CCOc1ccc(OC(=O)c2cn(-c3cccc(OC)c3)c(=O)c3ccccc23)cc1	x	x	x	x	3.8%	x
CSc1ccc(C2c3[nH]c4ccccc4c3CCN2C(=O)c2ccnn2C)cc1 (stereo not drawn)	3.55µM*	11.1%	-8.8%	16.2%	10.7µM*	x
COc1ccccc1C(=O)Nc1ccc2c(c1)nc1n2CCSC1	1.78µM*	u	x	u	3.01µM*	22.4µM*
COc1ccc(C(=O)/C=C2\NCC3c4ccccc4CCN3C2=O)cc1 (stereo not drawn)	u	22.6%	-5.8%	0.1%	6.01µM*	9.0%
Cc1ccc(NNS(=O)(=O)c2ccc(C)cc2)cc1	-0.8%	1.4%	-4.1%	2.1%	21.3µM*	-13.3%
O=C1CCC(=O)N1c1ccc(CSc2nc3ccccc3[nH]2)cc1	22.3%	13.2%	-4.1%	u	u	-8.6%
Nc1cc(=O)[nH]c(SCC(=O)Nc2ccccc2Sc2ccccc2)n1	-5.0%	-2.9%	0.0%	-4.9%	-9.5%	-37.3%
COc1ccc(-c2noc(C3CCCN(C(=O)c4ccccc4)C3)n2)cc1 (stereo not drawn)	-4.6%	0.1%	4.3%	-0.1%	19µM*	x
O=C(Cc1ccccc1F)Nc1nc(-c2cccs2)cs1	u	u	2.6%	u	10.7µM*	-12.7%
CCN1CCCC1CNS(=O)(=O)c1ccc(Cl)c(C(F)(F)F)c1 (stereo not drawn)	15.3%	-1.8%	-4.6%	-0.3%	-2.0%	3.6%
COc1ccccc1NC(=O)Nc1ccc(Cc2ccncc2)cc1	13.3%	4.5%	-3.2%	6.2%	16.9µM*	-2.6%
COc1ccc2nc(-n3c(C)ccc3C)sc2c1	2.2%	6.1%	-18.5%	13.9%	-1.6%[2.3 µM]	2.4%
O=[N+]([O-])c1cc(C(F)(F)F)ccc1NCCOc1ccccc1	u	u	8.2%	u	13.5µM*	u
COc1ccc(OC)c(NC(=O)Nc2ccc(Cl)cc2)c1	6.9%	1.3%	-2.0%	-1.6%	19µM*	-4.8%
O=C(CN1C(=O)CCn2nc(-c3ccccc3)cc21)NCc1ccc(Cl)cc1	x	x	x	x	-16.2%	x
CCOC(=O)C1=C(CN2CCCCC2)NC(=O)NC1c1ccc(C)cc1 (stereo not drawn)	x	x	x	x	-13.5%	-9.2%
Cn1cc(Cl)c(C(=O)Nc2nccs2)n1	21.8%	15.5%	-1.9%	23.8%	-18.7%	x
O=C(OCC#CCSc1nnc(-c2ccccc2)o1)c1cc2ccccc2o1	-3.6%	11.2%	-4.2%	12.3%	-6.5%	-15.0%
COC(=O)CSc1nc2ccc(C)cc2cc1C#N	0.794µM*	3.55µM*	-14.4%	u	u	2.82µM*
Cc1cccc2cc(CN(CCCO)C(=O)Nc3ccc(Cl)cc3)c(=O)[nH]c12	2.9%	-2.8%	-3.1%	1.7%	u	-11.3%
Cc1ccc(CCNC(=O)Cn2cccc2)cc1	1.0%	-2.9%	x	0.8%	1.9%	8.8%
CS(=O)(=O)c1ccc2nc(NC(=O)CN3C(=O)C4CC=CCC4C3=O)sc2c1 (stereo not drawn)	0.2%	-5.6%	4.0%	-2.5%	u	8.6%
